Inconclusive results are not listed. Active and inactive are the calls of the source. The call rests on the fitted dose curve; in most records, active means well fitted curve in the direction sought with a large enough effect; inconclusive means small, poorly fitted or top-dose-only effect, or another doubt; inactive means no such curve, though single readings can be large; an effect the other way counts as inactive or inconclusive.
What was measured:
[1] = Primary fluorescence-based thiol-reactive (MSTI) qHTS assay for identification of artifact compounds. (AID 1845221); further: nearly all actives have a fitted effect of over 65% in size; further: potency means the concentration at half of the fitted maximal effect
Procedure, shortened: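 In PBS pH 7.4 with 2% DMSO, each compound met 4 uM MSTI for one hour at ambient temperature, shielded from light, before fluorescence detection.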

[2] = test system: Nanoluciferase (engineered Oplophorus gracilirostris luciferase); assay: Primary Nanoluciferase (NLuc) qHTS assay for identification of artifact compounds. (AID 1845222)
Procedure, shortened: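 Diluted conditioned medium from NLuc-expressing S16 cells treated with compounds for 15 min at room temperature, then Nano-Glo substrate added; luminescence read after 5 min. Percent inhibition versus no-enzyme and DMSO controls fitted to 4-parameter Hill equation.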

[3] = Primary redox qHTS assay for identification of artifact compounds. (AID 1845223)
Procedure, shortened: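 Amplex Red (25 uM) and HRP (250 mU/mL) in HBSS, with compounds for 15 min, then 250 uM DTT for 30 min, room temperature, dark. Fluorescence 525/598 nm read; normalized to DMSO and 10 uM DA3003; Hill fit.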

[4] = Quantitative High-Throughput drug screen in 47 multiple myeloma cell lines against the NCATS MIPE library collection: FR4_PLB cell viability assay (AID 1918924; further: nearly all actives have a fitted effect of over 35% in size; further: potency means the concentration at half of the fitted maximal effect)
Procedure, shortened: (§1)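 Inhibition of cell viability is measured here. Each line was plated at 500 cells per well, treated with MIPE 4.0 drugs, kept 48 hours at 37C, then assayed for ATP content by CellTiter-Glo luminescence.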

[5] = Quantitative High-Throughput drug screen in 47 multiple myeloma cell lines against the NCATS MIPE library collection: ARP1_JJKsccF8 cell viability assay (AID 1918928; further: nearly all actives have a fitted effect of over 40% in size; further: potency means the concentration at half of the fitted maximal effect)
Procedure, shortened: (§2)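 Luminescence from CellTiter-Glo, taken after 5 min at room temperature, reports cellular ATP as viability. Cells (500 per well) had been treated 48 h at 37 °C with MIPE 4.0 compounds, scaled between DMSO and medium-only controls.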

[6] = Quantitative High-Throughput drug screen in 47 multiple myeloma cell lines against the NCATS MIPE library collection: KHM11_PLB cell viability assay (AID 1918962); further: nearly all actives have a fitted effect of over 35% in size; further: potency means the concentration at half of the fitted maximal effect
Procedure, shortened: as §1

[7] = Quantitative High-Throughput drug screen in 47 multiple myeloma cell lines against the NCATS MIPE library collection: JIM3_ECACC cell viability assay (AID 1918963; further: nearly all actives have a fitted effect of over 35% in size; further: potency means the concentration at half of the fitted maximal effect)
Procedure, shortened: as §1

[8] = Quantitative High-Throughput drug screen in 47 multiple myeloma cell lines against the NCATS MIPE library collection: INA6_PLB cell viability assay (AID 1918965; further: nearly all actives have a fitted effect of over 55% in size; further: potency means the concentration at half of the fitted maximal effect)
Procedure, shortened: (§3)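 qHTS of the MIPE 4.0 collection: 500 myeloma cells/well, 48 h drug exposure at 37C in 5% CO2, then CellTiter-Glo for 5 min at room temperature before luminescence reading.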

[9] = Quantitative High-Throughput drug screen in 47 multiple myeloma cell lines against the NCATS MIPE library collection: JJN3_DSMZ cell viability assay (AID 1918966; further: nearly all actives have a fitted effect of over 50% in size; further: potency means the concentration at half of the fitted maximal effect)
Procedure, shortened: (§4)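 Approved and investigational drugs from MIPE 4.0 were added by pin tool to 500 cells per well. After 48 hours at 37C, ATP-based CellTiter-Glo luminescence indicated remaining viability.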

[10] = Quantitative High-Throughput drug screen in 47 multiple myeloma cell lines against the NCATS MIPE library collection: Karpas25_ECACC cell viability assay (AID 1918968; further: nearly all actives have a fitted effect of over 35% in size; further: potency means the concentration at half of the fitted maximal effect)
Procedure, shortened: as §4

[11] = Quantitative High-Throughput drug screen in 47 multiple myeloma cell lines against the NCATS MIPE library collection: EJM_DSMZ cell viability assay (AID 1918926; further: nearly all actives have a fitted effect of over 30% in size; further: potency means the concentration at half of the fitted maximal effect)
Procedure, shortened: as §4

[12] = Quantitative High-Throughput drug screen in 47 multiple myeloma cell lines against the NCATS MIPE library collection: Karpas620_DSMZ cell viability assay (AID 1918959); further: nearly all actives have a fitted effect of over 30% in size; further: potency means the concentration at half of the fitted maximal effect
Procedure, shortened: as §1

[13] = Quantitative High-Throughput drug screen in 47 multiple myeloma cell lines against the NCATS MIPE library collection: Karpas417_ECACC cell viability assay (AID 1918961); details: Karpas417 myeloma viability, CellTiter-Glo ATP luminescence, 48 h; viability (% of DMSO): at 45.8 µM (top of the series); further: potency means the concentration at half of the fitted maximal effect
Procedure, shortened: as §3

[14] = Quantitative High-Throughput drug screen in 47 multiple myeloma cell lines against the NCATS MIPE library collection: H1112_PLB cell viability assay (AID 1918967; further: nearly all actives have a fitted effect of over 30% in size; further: potency means the concentration at half of the fitted maximal effect)
Procedure, shortened: as §4

[15] = Quantitative High-Throughput drug screen in 47 multiple myeloma cell lines against the NCATS MIPE library collection: Delta47_JCRB cell viability assay (AID 1918925; further: nearly all actives have a fitted effect of over 45% in size; further: potency means the concentration at half of the fitted maximal effect)
Procedure, shortened: as §4

[16] = Quantitative High-Throughput drug screen in 47 multiple myeloma cell lines against the NCATS MIPE library collection: ARD_JJKsccE7 cell viability assay (AID 1918929; further: potency means the concentration at half of the fitted maximal effect)
Procedure, shortened: as §4

[17] = Quantitative High-Throughput drug screen in 47 multiple myeloma cell lines against the NCATS MIPE library collection: KMM1_JCRB cell viability assay (AID 1918960); further: nearly all actives have a fitted effect of over 30% in size; further: potency means the concentration at half of the fitted maximal effect
Procedure, shortened: as §2

[18] = Quantitative High-Throughput drug screen in 47 multiple myeloma cell lines against the NCATS MIPE library collection: JIM1_ECACC cell viability assay (AID 1918964; further: potency means the concentration at half of the fitted maximal effect)
Procedure, shortened: as §4

[19] = Quantitative High-Throughput drug screen in 47 multiple myeloma cell lines against the NCATS MIPE library collection: KMS27_JCRB cell viability assay (AID 1918970); details: KMS27 myeloma cells, CellTiter-Glo ATP viability, 48 h; viability (% of DMSO): at 45.8 µM (top of the series); further: nearly all actives have a fitted effect of over 30% in size; further: potency means the concentration at half of the fitted maximal effect
Procedure, shortened: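 CellTiter-Glo luminescence after 48 h drug exposure at 37 °C; 500 cells/well, 1536-well format, pin-tool compound addition; DMSO = 100%, media-only = 0% viability.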

[20] = Quantitative High-Throughput drug screen in 47 multiple myeloma cell lines against the NCATS MIPE library collection: AMO1_DSMZ cell viability assay (AID 1918927; further: nearly all actives have a fitted effect of over 30% in size; further: potency means the concentration at half of the fitted maximal effect)
Procedure, shortened: as §4

Measured: Potency

O=C1C(c2c(O)[nH]c3ccccc23)=Nc2ccccc21
active: [1] 0.184 µM | [4] 14.8 µM | [5] 6.62 µM | [9] 6.62 µM | [10] 6.62 µM
inactive: [2] | [3] | [6] | [7] | [8]

Cc1cnc(Nc2cccc(CN3CCOCC3)c2)nc1Nc1cccc(S(=O)(=O)NC(C)(C)C)c1
active: [4] 14.8 µM | [11] 10.5 µM | [5] 5.26 µM | [12] 4.69 µM | [13] 0.662 µM | [7] 2.96 µM | [8] 0.469 µM | [9] 5.9 µM | [14] 13.2 µM | [10] 3.72 µM
inactive: [1] | [2] | [3]

CN1CCC(COc2cnc(-c3cccc(Cn4nc(-c5cccc(C#N)c5)ccc4=O)c3)nc2)CC1
inactive: [1] | [2] | [3] | [16] | [12] | [17] | [18]
active: [4] 26.4 µM | [15] 0.209 µM | [5] 20.9 µM | [7] 0.372 µM | [8] 0.418 µM | [9] 0.0332 µM | [14] 0.118 µM | [10] 0.0743 µM

NC(=O)c1ccc(N(C(N)=O)c2c(F)cccc2F)nc1-c1ccc(F)cc1F
active: [15] 5.9 µM | [7] 11.8 µM | [8] 18.7 µM | [14] 5.26 µM | [10] 7.43 µM
not listed: [6] | [9] | [11] | [13] | [16] | [20]
inactive: all other assays above

CC[C@H](CC#N)OC(=O)N[C@@H](C)c1cccc(NC(=O)Nc2ccc(-c3cnco3)c(OC)c2)c1
active: [4] 1.48 µM | [11] 11.8 µM | [20] 0.418 µM | [16] 14.8 µM | [12] 18.7 µM | [17] 0.418 µM | [7] 1.32 µM | [18] 13.2 µM | [8] 1.05 µM | [14] 1.66 µM | [19] 14.8 µM
inactive: [1] | [2] | [3]

O[C@@H](COc1cccc2ncccc12)CN1CCN(C2c3ccccc3[C@@H]3[C@H](c4ccccc42)C3(F)F)CC1 (stereo not given in full)
inactive: [1] | [2] | [3] | [20] | [16] | [12] | [17] | [13]
active: [4] 23.5 µM | [6] 16.6 µM | [7] 13.2 µM | [9] 14.8 µM

NS(=O)(=O)c1cc(Cl)c(Cl)c(S(N)(=O)=O)c1
active: [5] 8.33 µM
not listed: [11] | [17]
inactive: all other assays above

CC(C)CNc1ccnc(NCc2csc(-c3ccccc3)n2)n1
inactive: [1] | [2] | [3]
active: [4] 16.6 µM | [15] 2.35 µM | [20] 10.5 µM | [16] 5.9 µM | [12] 5.26 µM | [17] 7.43 µM | [13] 16.6 µM | [6] 9.35 µM | [7] 5.26 µM | [18] 11.8 µM | [8] 2.64 µM | [14] 6.62 µM | [10] 0.935 µM | [19] 13.2 µM

COc1ccc(-c2nc3ccc(C4=NNC(=O)CC4C)cc3[nH]2)cc1 (stereo not given)
not listed: [6] | [8] | [10] | [13] | [14] | [15] | [19]
inactive: all other assays above

O=C(Nc1ccc(OC(F)(F)F)cc1)c1sccc1NCc1ccnc2ccccc12
inactive: [1] | [2] | [3]
active: [4] 4.69 µM | [15] 5.26 µM | [20] 23.5 µM | [12] 4.69 µM | [8] 18.7 µM | [9] 9.35 µM | [10] 13.2 µM

N#CC1(c2cccc(C(=O)Nc3cc(Oc4ccc5nc(NC(=O)C6CC6)sc5n4)ccc3F)c2Cl)CC1
inactive: [1] | [2] | [3] | [15]
active: [4] 10.5 µM | [11] 20.9 µM | [5] 9.35 µM | [16] 0.59 µM | [13] 0.187 µM | [8] 5.9 µM | [14] 13.2 µM

CNc1nc(Nc2ccc(C(=O)N3CCOCC3)cc2OC)ncc1Cl
active: [7] 20.9 µM
not listed: [5] | [6] | [8] | [9] | [13] | [16] | [18] | [19]
inactive: all other assays above

NC1(C(=O)N[C@@H](CCO)c2ccc(Cl)cc2)CCN(c2ncnc3[nH]ccc23)CC1
active: [15] 0.0833 µM | [11] 10.5 µM | [20] 1.87 µM | [5] 2.09 µM | [16] 0.0469 µM | [12] 2.64 µM | [17] 0.118 µM | [7] 1.05 µM | [18] 0.209 µM | [8] 7.43 µM | [9] 2.96 µM | [14] 7.43 µM | [10] 0.418 µM
inactive: [1] | [2] | [3]

Source: PubChem BioAssay (NCATS)
